Test results reported in PubChem BioAssay (NCI).
About 83,000 compounds went through this panel and 20% of them were active in at least one assay; those are over-represented in the sample as a whole.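 Step 1: grow cells in 96-well plates. Step 2: add test compound at a single concentration. Step 3: incubate 48 h. Step 4: record percent growth.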 Values without a mark were called inactive. Calls of active or inactive are those of the source. How the source made its calls: active means growth percent below 10; inactive means the rest.

tested on: SF-539 CNS; assay: NCI-60 one-dose screen, 48 h (100 = growth as untreated, 0 = no growth, -100 = all killed); conditions: 10 µM unless noted

Row | SMILES | growth
1 | CN1CCN(c2nc(-c3csc(-c4cccs4)n3)cc3ccccc23)CC1 | 86.7%
2 | O=C(O[C@@H]1Cc2c(O)cc(O)cc2O[C@@H]1c1cc(O)c(O)c(O)c1)c1cc(O)c2c(c1)OCO2 | 108%
3 | C/C(Cc1ccc(Cl)cc1)=C(/c1ccc(Cl)cc1)c1ccc(OCCN2CCCC2)cc1 | 89.7%
4 | Cc1cc(N(CCCNc2ccnc3cc(Cl)ccc23)Cc2ccco2)nc(N2CCOCC2)n1 | 51.1%
5 | Cc1ccccc1-c1nc(C(Cl)Cl)nc2cc(-c3ccccc3)nn12 | 76.3%
6 | O=C1/C(=C\C(Cl)=C/c2ccc([N+](=O)[O-])cc2)SC(=S)N1CCc1ccc(O)cc1 | -75.4% (active)
7 | Brc1ccc2c(c1)c(-c1nc(-c3c[nH]c4ncccc34)cs1)cn2CCCN1CCCCC1 | -77.6% (active)
8 | Cn1c(/C(C#N)=C/c2ccc3ccccc3c2)cc2ccccc21 | 3.9% (active)
9 | CN(CSc1ccc(Cl)cc1)c1ccc(CSc2ccc(Cl)cc2)cc1 | 47.4%
10 | CCNCCCn1c2c(c3ccc([N+](=O)[O-])cc3c1=O)C(=O)c1cc(OC)cnc1-2 | -48.2% (active)
11 | CC1(C)NC2=C(C(Nc3cccnc3)N1)C(c1ccc([N+](=O)[O-])cc1)C(C(=O)c1ccc(N=[N+]=[N-])cc1)O2 (stereo not drawn) | 102%
12 | COc1ccc(C2C(C#N)=C(N)Oc3c2sc2c(F)cccc32)cc1 (stereo not drawn) | 1.03% (active)
13 | COc1cc(-c2cc3ncccc3c3[nH]c(=O)c4cccnc4c23)cc(OC)c1OC | 5.37% (active)
